Shown are actives, neighbours in structure and some others; about 21% of the full set was active somewhere.
Shiga inhibitor: blocks Shiga toxin action in Vero cells; Vero cells, Shiga toxin protein synthesis inhibition reporter; 9.2% of 290,000 active; AID 2315; inhibition, % at 38.7 µM; in the data active = inhibition mostly above about 28%, no sharp cut-off; inactive = mostly below about 43%
NS1 inh: blocks influenza NS1 protein function; Potency, µM (top dose mostly 46.1 µM); 0.4% of 270,000 active; AID 2326; calls by dose curve; note: actives are rising curves; nearly all actives have a fitted effect of over 50% in size
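Growth recovery, yeast-based: influenza A NS1 expressed in S. cerevisiae causes slow growth, and suppressors are detected by OD600. The parent strain without NS1 is used as positive control.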
Pf growth 48h: inhibits P. falciparum growth in the first generation, 48 h. 5.9% of 310,000 active. P. falciparum luciferase growth in erythrocytes, 48 h. AID 504832. Potency, µM (doses to about 28.7 µM), usual class: inhibitors
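Here the parasites carry a stable luciferase gene and grow inside erythrocytes in Albumax-based RPMI medium with compound for one erythrocytic cycle. Activity is scored as loss of luminescent signal.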
Cycloheximide cs: counter-screen for Shiga toxin inhibitors: cycloheximide protein synthesis inhibition | 12% of 300,000 active | cell reporter, cycloheximide protein synthesis inhibition counterscreen | max response, %; in the data active = max response mostly above about 13%, no sharp cut-off; inactive = mostly below about 14%; note: read at 38.3 µM for the half of the compounds with a filed dose
Pf growth 96h: P. falciparum growth inhibition at 96 hour, primary screen for plastid delayed-death inhibitors; P. falciparum luciferase reporter growth, 96 h; Potency, µM (titrated, usually from 28.7 µM), most hits filed as inhibitors; 6.9% of 320,000 active
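Parasite growth measured via integrated firefly luciferase reporter in P. falciparum. Infected erythrocytes at 2% hematocrit, 0.05% parasitemia final were treated 96 hours at 37 C under 5% CO2, and luminescence was read.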
Sm TGR inh: inhibitors of Schistosoma mansoni thioredoxin glutathione reductase | Q962Y6 | purified TGR, DTNB reduction, TNB absorbance 405 nm | Potency, µM (doses to about 114 µM), usual class: inhibitors | 3% of 360,000 active | AID 485364; note: nearly all actives have a fitted effect of over 60% in size
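Kinetic colorimetric format: TGR-catalysed, NADPH-driven DTNB reduction monitored via TNB absorbance. Enzyme dispensed at 20 nM; compound exposure 15 min at room temperature before reaction start.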
Hits are given with their value; - = inactive; ? = inconclusive; . = no result given; [ ] = another dose, or the depositor's remark. Unless noted, calls come from the whole dose curve; as a rule, active = well fitted curve in the direction sought with a large enough effect; inconclusive = small, poorly fitted or top-dose-only effect, or another doubt; inactive = no such curve, though single readings can be large; an effect the other way counts as inactive or inconclusive.

SMILES	Shiga inhibitor	NS1 inh	Pf growth 48h	Cycloheximide cs	Pf growth 96h	Sm TGR inh
CCOC(=O)c1c(C)[nH]c(C(=O)Nc2ccc3c(c2)OCO3)c1C	53	-	-	41	?	-
CCc1cccc2c(-c3ccccc3)nc(SCC(=O)Nc3ccccc3OC)nc12	.	.	.	.	.	-
O=C(Nc1ccc(N2CCCC2)c(Cl)c1)c1cccnc1	54.4	?	?	38.6	?	50.1µM
Cc1ccccc1NC(=S)N(CCCN1CCC(C)CC1)Cc1ccco1	-	-	-	-	13µM	-
Cc1ccc(C(=O)COC(=O)Cc2ccccc2)cc1	77	-	-	46	-	-
COc1cc(O)c(CC=C(C)C)c(O)c1C(=O)CCc1ccc(O)cc1	25.9	-	9.28µM	-	-	-
O=C(C1CCN(S(=O)(=O)c2ccccc2[N+](=O)[O-])CC1)N1CCOCC1	-	-	-	-	-[1.15 µM]	.
Cc1ccc(C)c(N2CCN(S(=O)(=O)c3ccc4c(c3)CCN4C(=O)CCC(=O)O)CC2)c1	-	-	.	-	?	-
CCCn1c(CCC(=O)Nc2ccc(C)c(Cl)c2)nc2cccnc21	.	.	.	.	.	-
Cc1ccc(OCc2nc(C#N)c(NCCc3ccccc3)o2)cc1	.	.	.	.	.	-
COc1ccc(Br)cc1C(=O)Nc1cccc2ccc(C)nc12	.	.	.	.	.	-
N/C(CN1CCCCC1)=N\S(=O)(=O)c1cc(Cl)cc(Cl)c1	-	-	-	-	-	-
CCOC(=O)c1[nH]c(C)c(C)c1C	-	-	-	-	12µM	-
CSc1ccccc1OCc1cc(C(=O)NCCn2ccnc2C)no1	-	-	-	-	?	-
Cc1ccc(OCc2cc(C(=O)NC(C)Cc3cnccn3)no2)cc1C (stereo unspecified)	-	-	-	-	-	-
CC(=Nc1ccccc1N)c1c(O)n(C)c(=O)n(C)c1=O	72	-	-	24	?	-
Cc1ccc2oc(=O)c3cc(C(=O)Nc4cc(-c5cccc(F)c5)no4)sc3c2c1	-	-	-	-	?	-
N=c1c2c(n(Cc3ccccc3)c3c1CCC3)CCC2	-	-	0.41µM	-	0.13µM	-
Cc1cc(C(=O)N/N=C/c2c(C)nn(-c3ccccc3)c2C)n[nH]1	55.4	-	-	17.6	?	-
O=C(O/N=C1\CCCc2ccccc21)C1CC1	-	.	-	-	-	-
COc1ccc2nc(SCC(=O)Nc3ccc4c(c3)OCCO4)[nH]c2c1	79.8	?	-	56.6	?	-
O=C(NCc1ccco1)C1CCN(C(=O)c2ccc([N+](=O)[O-])cc2)CC1	-	-	-	-	-	25.1µM
CN1C(=O)/C(=C/c2cccn2-c2ccc3ccccc3c2)C(=O)NC1=S	-	-	-	-	-	-
CCOc1ccc(N2C(=O)CC(N(CCc3ccc(OC)cc3)C(=O)/C=C/C(=O)O)C2=O)cc1 (stereo unspecified)	-	-	-	-	?	.
Cc1ccc(S(=O)(=O)C(CNS(=O)(=O)c2ccc(F)c(C(F)(F)F)c2)c2ccco2)cc1 (stereo unspecified)	.	.	.	.	.	0.316µM
SMILES	Shiga inhibitor	NS1 inh	Pf growth 48h	Cycloheximide cs	Pf growth 96h	Sm TGR inh
CN(C(=O)CSc1nc2ccc([N+](=O)[O-])cc2s1)C1CCS(=O)(=O)C1 (stereo unspecified)	-	-	?	-	9.3µM	?
Cc1cc(C)c(S(=O)(=O)N2CCCC(C(=O)NCc3ccccn3)C2)c(C)c1 (stereo unspecified)	-	-	-	-	-	-
CCN(C(=O)CSc1nnc(Nc2ccccc2C)s1)C1CCS(=O)(=O)C1 (stereo unspecified)	-	-	?	-	?	-
C[C@]1(c2ccccc2)O[C@@H]2C[C@@H]3[C@@H]4CCC5=CC(=O)C=C[C@@]5(C)[C@]4(F)[C@H](O)C[C@]3(C)[C@@]2(C(=O)CO)O1	.	-	.	.	.	.
CCOc1ccc(C(=O)Nc2cc(-c3nc4ccccc4o3)ccc2C)cc1Cl	.	.	.	.	.	-
C=CCc1ccc(OCC(O)COCC)c(OC)c1 (stereo unspecified)	127.5	-	-	35.6	-	-
CCOc1ccc(C(=O)N2CCN(Cc3ccccc3)CC2)cc1	-	-	-	-	?	-
CCCOc1cccc(C(=O)Nc2ccc3c(c2)OCCO3)c1	71	-	-	24	?	-
Cc1ccc(NC(=O)CN2C(=O)S/C(=C\c3ccccn3)C2=O)cc1C	-	-	-	-	10µM	-
OCC[C@@H]1C[C@@H](O)[C@H](O)[C@@]2(CCCc3ccccc3O2)O1	-	-	-	-	-	-
O=C(CN1C(=O)S/C(=C/c2ccccn2)C1=O)N1CCOCC1	-	-	-	-	?	-
N#Cc1ccsc1NC(=O)c1ccccn1	-	-	-	-	-	-
Cc1cccc(NC(=O)Cn2cccc2)c1	-	-	-	-	-	-
COc1ccc(OCc2cc(C(=O)NCC(C)Oc3cccnc3)no2)c(Cl)c1 (stereo unspecified)	43	-	-	32	-	-
O=C(NCc1ccccc1)C12CC3CC(CC(Br)(C3)C1)C2	-	-	-	-	-	-
COc1ccccc1C(=O)N/C(=C/c1ccc(Br)cc1)C(=O)N1CCCC1	-	.	?	-	-	-
Cc1cccc(C)c1NS(=O)(=O)c1cc2c3c(c1)CC(=O)N3CCC2	-	?	9.28µM	-	?	-
CC(=O)OCC12COC3c4ccccc4OC(C)(CC1C)C3C2C (stereo unspecified)	-	.	?	-	?	-
CC(/C=C/C(=O)NO)=C\[C@@H](C)C(=O)c1ccc(N(C)C)cc1	-	.	.	-	.	.
COc1cc(C(CC(=O)Nc2cccc(C)n2)N2Cc3ccccc3C2=O)cc(OC)c1OC (stereo unspecified)	-	-	-	-	-	-
O=C(CNC(=O)c1ccccc1F)NCCN1C(=O)S/C(=C\c2ccccc2Cl)C1=O	-	-	-	-	-	-
COc1ccc(Oc2nc(Oc3ccc(OC)cc3)nc(Oc3ccc(OC)cc3)n2)cc1	-	-	-	-	-	-
CCOC(=O)c1ccc2[nH]cc(C(C)=O)c(=O)c2c1	-	-	4.65µM	-	-	-
CCn1c(O)c(/C(C)=N/N2CCCCC2c2cccnc2)c(=O)[nH]c1=S (stereo unspecified)	-	-	?	-	13.1µM	-
CCOc1ccc(N2C(=O)C(CC(=O)Nc3ccccc3)N(Cc3ccccn3)C2=S)cc1 (stereo unspecified)	-	.	?	-	9.3µM	-
O=C(NCCc1cnccn1)C1CCC(=O)N(Cc2ccc(Cl)cc2)C1 (stereo unspecified)	-	-	-	-	-	-
COc1ccc(-c2cc(=O)n(-c3ccc([N+](=O)[O-])cc3)[nH]2)cc1	-	-	?	-	-	-
COCCNc1c2c(c(C#N)c3nc4ccccc4n13)CCCC2	-	.	1.65µM	-	?	-

Assay outcomes deposited in PubChem BioAssay by National Center for Advancing Translational Sciences (NCATS).
